According to PubChem BioAssay (EPA / NIEHS):
“And” between values parts separate entries of the source, which are not always exact repeats. Equal entries are not always repeated. Where a structure was tested more than once in an assay, its records may differ in their call. The source made the active and inactive calls. How the source made its calls: active means hit-call score of the fitted dose curve at least 0.9, where 1 is the maximum; inactive means score below 0.9.

Key:
[1] = read-out: Plasminogen activator inhibitor-1 (PAI1), SERPINE1 (gene 5054); assay: BSK_MyoF_PAI1: BioMAP Diversity Plus: MyoF Assay for Plasminogen activator inhibitor-1 (PAI1) Biomarker Activity (AID 2284256); settings: primary human lung fibroblasts;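 on outcome: PAI-1 read 24 h after compound addition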
Summary of the method: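 Primary human lung fibroblasts treated with chemical for 24 h; PAI-1 levels quantified by ELISA relative to DMSO. Cytotoxicity was assessed in parallel cultures by SRB total-protein staining (0.1% SRB after 10% TCA fixation, 560 nm).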

[2] = read-out: Monokine induced gamma interferon (MIG), CXCL9 (gene 4283); assay: BSK_KF3CT_MIG: BioMAP Diversity Plus: KF3CT Assay for Monokine induced gamma interferon (MIG) Biomarker Activity (AID 2284248); settings: primary human keratinocytes with fibroblasts
Summary of the method: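 Human keratinocyte–foreskin fibroblast co-culture; MIG measured by ELISA 24 h after chemical dosing, fitted upward versus DMSO. Cytotoxicity was assessed in parallel cultures by SRB total-protein staining read at 560 nm.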

[3] = read-out: Collagen I, COL1A1 (gene 1277); assay: BSK_hDFCGF_CollagenI: BioMAP Diversity Plus: hDFCGF Assay for Collagen I Biomarker Activity (AID 2284250); settings: primary human foreskin fibroblasts
Summary of the method: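 Collagen I ELISA, primary human foreskin fibroblasts, 24 h chemical exposure, DMSO = negative control/baseline, positive fitting direction.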

[4] = read-out: Interferon-inducible T-cell alpha chemoattractant (ITAC), CXCL11 (gene 6373); assay: BSK_hDFCGF_ITAC: BioMAP Diversity Plus: hDFCGF Assay for Interferon-inducible T-cell alpha chemoattractant (ITAC) Biomarker Activity (AID 2284251); settings: primary human foreskin fibroblasts
Summary of the method: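 Chemical dosing of primary human foreskin fibroblast cultures preceded ELISA measurement of I-TAC at 24 h. Response was analysed in the positive direction using DMSO as baseline, while parallel SRB staining measured cytotoxicity.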

[5] = read-out: Plasminogen activator inhibitor-1 (PAI1), SERPINE1 (gene 5054); assay: BSK_KF3CT_PAI1: BioMAP Diversity Plus: KF3CT Assay for Plasminogen activator inhibitor-1 (PAI1) Biomarker Activity (AID 2284252); settings: primary human keratinocytes with fibroblasts
Summary of the method: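 Cells (human keratinocytes co-cultured with foreskin fibroblasts) are exposed to test chemical for 24 h. PAI-1 is then measured by ELISA and analysed for signal gain against DMSO.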

[6] = read-out: Interleukin-8 (IL8), CXCL8 (gene 3576); assay: BSK_KF3CT_IL8: BioMAP Diversity Plus: KF3CT Assay for Interleukin-8 (IL8) Biomarker Activity (AID 2284254); settings: primary human keratinocytes with fibroblasts
Summary of the method: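 Human keratinocyte/foreskin fibroblast co-culture dosed 24 h; IL-8 measured by ELISA relative to DMSO. Parallel cultures stained with SRB for total protein to flag cytotoxicity.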

[7] = read-out: Macrophage Inflammatory Protein-1 Alpha (MIP1a), CCL3 (gene 6348); assay: BSK_IMphg_MIP1a: BioMAP Diversity Plus: IMphg Assay for Macrophage Inflammatory Protein-1 Alpha (MIP1a) Biomarker Activity (AID 2284255); settings: primary human endothelial cells with macrophages
Summary of the method: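 MIP-1a protein levels were quantified by ELISA after 24 h treatment of human endothelial cell–macrophage co-cultures, compared with DMSO. Parallel cultures were fixed with TCA and stained with 0.1% SRB to gauge overt cytotoxicity.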

CD69, CD69 (gene 969) = assay: BSK_IMphg_CD69: BioMAP Diversity Plus: IMphg Assay for CD69 Biomarker Activity (AID 2284257); settings: primary human endothelial cells with macrophages
Summary of the method: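 Readout is ELISA for CD69 in primary human venular endothelial cell/macrophage co-culture, taken at 24 h post-dosing. SRB staining of parallel cultures gauged overt cytotoxicity; signal increase versus DMSO defined activity.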

[8] = read-out: Eotaxin 3, CCL26 (gene 10344); assay: BSK_BF4T_Eotaxin3: BioMAP Diversity Plus: BF4T Assay for Eotaxin 3 Biomarker Activity (AID 2284258); settings: primary human bronchial epithelial cells with fibroblasts
Summary of the method: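 ELISA measurement of Eotaxin-3 after 24 h chemical exposure in a bronchial epithelial/dermal fibroblast co-culture, with DMSO as baseline. Parallel SRB staining (0.1% SRB after 10% TCA fixation, 560 nm) flagged overt cytotoxicity.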

[9] = read-out: Monocyte Chemoattractant Protein-1 (MCP1), CCL2 (gene 6347); assay: BSK_BF4T_MCP1: BioMAP Diversity Plus: BF4T Assay for Monocyte Chemoattractant Protein-1 (MCP1) Biomarker Activity (AID 2284259); settings: primary human bronchial epithelial cells with fibroblasts
Summary of the method: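 MCP-1 ELISA readout taken 24 h after dosing in the BF4T system (bronchial epithelial cells plus dermal fibroblasts). Parallel SRB total-protein staining flagged cytotoxicity; DMSO served as baseline, positive fitting direction.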

With `Oc1cc2ccccc2cc1O` the outcome [1] was “inactive”.

With `CCCCCc1ccc(O)cc1` the AC50 [1] was 32.2 µM (active).

`OCC(F)(F)C(F)(F)C(F)(F)C(F)(F)C(F)(F)C(F)(F)C(F)(F)C(F)(F)C(F)(F)C(F)(F)C(F)(F)F` was tested, and the outcome [2] was “inactive”, the AC50 [3] was 42.7 nM (active) and 48.2 nM (active) and the outcome [4] was “inactive”. The outcome [5] was “inactive”, the outcome [6] was “inactive” and the outcome [7] was “inactive”. The outcome [1] was “inactive”, the outcome (CD69, CD69 (gene 969)) was “inactive” and the outcome [8] was “inactive”. For the same molecule, the outcome [9] was “inactive”.

For `O=S(=O)(O)C(F)(F)C(F)(F)C(F)(F)C(F)(F)C(F)(F)C(F)(F)C(F)(F)C(F)(F)C(F)(F)C(F)(F)F`, the outcome [2] was “inactive”, the outcome [3] was “inactive” and the AC50 [4] was 8.02 µM (active). For the same molecule, the outcome [4] was “inactive”, the outcome [5] was “inactive” and the outcome [6] was “inactive”. For the same molecule, the outcome [7] was “inactive”, the outcome [1] was “inactive” and the outcome (CD69, CD69 (gene 969)) was “inactive”. For the same molecule, the AC50 [8] was 5.78 µM (active) and 2.59 µM (active) and the outcome [9] was “inactive”.

`COCN(COC)c1nc(N(COC)COC)nc(N(COC)COC)n1` was tested, and the outcome [1] was “inactive”.

With `O=C(O)CCC(F)(F)C(F)(F)C(F)(F)C(F)(F)C(F)(F)C(F)(F)F` the outcome [2] was “inactive”, the outcome [3] was “inactive” and the outcome [4] was “inactive”. The outcome [5] was “inactive”, the outcome [6] was “inactive” and the AC50 [7] was 7.18 µM (active) and 19.2 µM (active). For the same molecule, the outcome [7] was “inactive”, the outcome [1] was “inactive” and the AC50 (CD69, CD69 (gene 969)) was 13.6 µM (active). The outcome (CD69, CD69 (gene 969)) was “inactive”, the AC50 [8] was 2.88 µM (active) and the outcome [8] was “inactive”. For the same molecule, the outcome [9] was “inactive”.

For `CCCCCCCCCCCC`, the AC50 [2] was 20.2 µM (active) and 20.6 µM (active), the AC50 [3] was 9.41 µM (active) and 9.63 µM (active) and the AC50 [4] was 8.55 µM (active) and 5.79 µM (active). The AC50 [5] was 10.4 µM (active) and 10.5 µM (active) and the AC50 [6] was 20 µM (active) and 27.3 µM (active).

`Oc1ccc(Cc2ccccc2O)cc1` was tested, and the outcome [2] was “inactive”, the outcome [3] was “inactive” and the outcome [4] was “inactive”. For the same molecule, the outcome [5] was “inactive” and the outcome [6] was “inactive”.

In the case of `O=P(O)(O)CCC(F)(F)C(F)(F)C(F)(F)C(F)(F)C(F)(F)C(F)(F)F`, the outcome [2] is reported as “inactive”, the outcome [3] is reported as “inactive” and the outcome [4] is reported as “inactive”. The outcome [5] was “inactive”, the outcome [6] was “inactive” and the outcome [7] was “inactive”. For the same molecule, the outcome [1] was “inactive”, the outcome (CD69, CD69 (gene 969)) was “inactive” and the outcome [8] was “inactive”. The outcome [9] was “inactive”.

For `CCCCC(CC)C(=O)OCCOCCOCCOCCOC(=O)C(CC)CCCC` (stereo not drawn), the outcome [1] was “inactive”.

In the case of `O=P(O)(O)CCC(F)(F)C(F)(F)C(F)(F)C(F)(F)C(F)(F)C(F)(F)C(F)(F)C(F)(F)F`, the outcome [2] is reported as “inactive”, the outcome [3] is reported as “inactive” and the AC50 [4] is reported as 0.236 µM (active). The outcome [4] was “inactive”, the outcome [5] was “inactive” and the outcome [6] was “inactive”. For the same molecule, the outcome [7] was “inactive”, the outcome [1] was “inactive” and the outcome (CD69, CD69 (gene 969)) was “inactive”. The AC50 [8] was 8.05 µM (active), the outcome [8] was “inactive” and the outcome [9] was “inactive”.

In the case of `O=C(O)CCC(F)(F)C(F)(F)C(F)(F)C(F)(F)C(F)(F)F`, the outcome [2] is reported as “inactive”, the outcome [3] is reported as “inactive” and the AC50 [4] is reported as 2.04 µM (active). For the same molecule, the outcome [4] was “inactive”, the outcome [5] was “inactive” and the outcome [6] was “inactive”. The AC50 [7] was 835 nM (active), the outcome [7] was “inactive” and the outcome [1] was “inactive”. The outcome (CD69, CD69 (gene 969)) was “inactive”, the outcome [8] was “inactive” and the outcome [9] was “inactive”.

`CN(Cc1cnc2nc(N)nc(N)c2n1)c1ccc(C(=O)N[C@@H](CCC(=O)O)C(=O)O)cc1` was tested, and the outcome [2] was “inactive”, the outcome [3] was “inactive” and the outcome [4] was “inactive”. The outcome [5] was “inactive”, the outcome [6] was “inactive” and the outcome [7] was “inactive”. For the same molecule, the outcome [1] was “inactive”, the outcome (CD69, CD69 (gene 969)) was “inactive” and the outcome [8] was “inactive”. The outcome [9] was “inactive”.

With `O=C(O)C(F)(F)OC(F)(F)C(F)(F)OC(F)(F)C(F)(F)OC(F)(F)C(F)(F)C(F)(F)C(F)(F)F` the AC50 [2] was 29.6 µM (active) and 27.5 µM (active), the AC50 [3] was 30 µM (active) and the AC50 [4] was 11.1 µM (active) and 11.3 µM (active). For the same molecule, the AC50 [5] was 15.9 µM (active) and 18.7 µM (active), the outcome [6] was “inactive” and the AC50 [7] was 36.5 µM (active) and 38.3 µM (active). For the same molecule, the AC50 [1] was 14.6 µM (active) and 13.3 µM (active), the AC50 (CD69, CD69 (gene 969)) was 40.2 µM (active) and 24.2 µM (active) and the AC50 [8] was 7.32 µM (active) and 7.02 µM (active). The AC50 [9] was 7.5 µM (active) and the outcome [9] was “inactive”.
